# Laboratory results: the supplement of paper PMC9023506
# Structures can show the parent of a compound that is named as a salt.
# Test system: Danio rerio larvae (5 dpf)
# Assay: optomotor response to green moving lines, difference vs DMSO (percentage points (treated minus DMSO)); higher = more of the behaviour than the DMSO vehicle control
# Conditions: 10 µM; exposure time: 3 h pre-incubation + 3 h imaging
# Description: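 5-dpf wild-type zebrafish larvae were imaged in 96-well plates. They were treated with 190 Tocris FDA-approved drugs at 10 µM (1 µl/ml DMSO) for 3 h before and 3 h during imaging at 28.5 °C, 48 larvae per drug. Automated image analysis gave % time moving and optomotor responses. Values are drug group mean minus DMSO vehicle mean (n=844), in percentage points, for 10 behaviours.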
row,Structure (SMILES),optomotor response to green moving lines
1,CC(=O)O[C@H]1C(=O)[C@@]2(C)[C@H]([C@H](OC(=O)c3ccccc3)[C@]3(O)C[C@H](OC(=O)[C@H](O)[C@@H](NC(=O)c4ccccc4)c4ccccc4)C(C)=C1C3(C)C)[C@]1(OC(C)=O)CO[C@@H]1C[C@@H]2O [Taxol],-4.62
2,CC(=O)Nc1ccc(O)cc1 [Acetaminophen],8.32
3,OC(CNCC(O)C1CCc2cc(F)ccc2O1)C1CCc2cc(F)ccc2O1 (stereo not given) [Nebivolol hydrochloride],-4.67
4,OCc1cc(C(O)CNCCCCCCOCCCCc2ccccc2)ccc1O (stereo not given) [Salmeterol xinafoate],-6.89
5,CC(C)OC(=O)C(C)(C)Oc1ccc(C(=O)c2ccc(Cl)cc2)cc1 [Fenofibrate],8.84
6,COC(=O)C1=C(C)NC(C)=C(C(=O)OC(C)C)C1c1cccc2nonc12 (stereo not given) [Isradipine],-1.42
7,Cn1cnc([N+](=O)[O-])c1Sc1ncnc2[nH]cnc12 [Azathioprine],-1.06
8,C=CC(=O)N1CCC[C@@H](n2nc(-c3ccc(Oc4ccccc4)cc3)c3c(N)ncnc32)C1 [Ibrutinib],-2.12
9,N#Cc1ccc2[nH]cc(CCCCN3CCN(c4ccc5oc(C(N)=O)cc5c4)CC3)c2c1 [Vilazodone hydrochloride],-30.3
10,Nc1nc2c(ncn2COCCO)c(=O)[nH]1 [Acyclovir],0.472
11,C[C@@H]1C[C@H]2[C@@H]3CCC4=CC(=O)C=C[C@]4(C)[C@@]3(F)[C@@H](O)C[C@]2(C)[C@@]1(O)C(=O)CO [Dexamethasone],1.46
12,CCC(C)(C)C(=O)O[C@H]1C[C@@H](C)C=C2C=C[C@H](C)[C@H](CC[C@@H]3C[C@@H](O)CC(=O)O3)[C@H]21 [Simvastatin],4.17
13,COc1cc2ncnc(Nc3ccc(F)c(Cl)c3)c2cc1OCCCN1CCOCC1 [Iressa],-10.8
14,CCCCCCCCc1ccc(CCC(N)(CO)CO)cc1,-1.15
15,O=C(Nc1c(Cl)cncc1Cl)c1ccc(OC(F)F)c(OCC2CC2)c1 [Roflumilast],-11.7
16,CN(C)CCc1c[nH]c2ccc(Cn3cncn3)cc12 [Rizatriptan benzoate],3.24
17,C[C@H]1O[C@H](O[C@H]2[C@H](O)[C@@H](O)[C@@H](O[C@H]3[C@H](O)[C@@H](O)C(O)O[C@@H]3CO)O[C@@H]2CO)[C@H](O)[C@@H](O)[C@@H]1N[C@H]1C=C(CO)[C@@H](O)[C@H](O)[C@H]1O (stereo not given in full) [Acarbose],6.59
18,CCOC(=O)C1=C(C)NC(C)=C(C(=O)OC)C1c1cccc(Cl)c1Cl (stereo not given) [Felodipine],-6.01
19,N#Cc1ccc(C(c2ccc(C#N)cc2)n2cncn2)cc1 [Letrozole],6.3
20,CC(C)N(CCCCOCC(=O)NS(C)(=O)=O)c1cnc(-c2ccccc2)c(-c2ccccc2)n1 [Selexipag],-4.69

row,Structure (SMILES),optomotor response to green moving lines
1,Nc1nc2[nH]cc(CCc3ccc(C(=O)N[C@@H](CCC(=O)O)C(=O)O)cc3)c2c(=O)[nH]1 [Pemetrexed],8.22
2,CCCCc1nc(Cl)c(CO)n1Cc1ccc(-c2ccccc2-c2nnn[nH]2)cc1 [Losartan potassium],-0.568
3,CN(C)CCC[C@@]1(c2ccc(F)cc2)OCc2cc(C#N)ccc21 [Escitalopram oxalate],1.9
4,CC(C)C(=O)Nc1ccc([N+](=O)[O-])c(C(F)(F)F)c1 [Flutamide],-1.99
5,CN1CC[C@@H](NC(=O)Nc2ccc(C#N)cc2)C[C@@H]1c1nc2ccccc2[nH]1,-5.63
6,CN1CCN(CCCN2c3ccccc3Sc3ccc(Cl)cc32)CC1 [Prochlorperazine dimaleate],3.92
7,CC(=O)NC[C@H]1CN(c2ccc(N3CCOCC3)c(F)c2)C(=O)O1 [Linezolid],5.36
8,N#C[C@@H]1C[C@@H]2C[C@@H]2N1C(=O)[C@@H](N)C12CC3CC(CC(O)(C3)C1)C2 [Saxagliptin hydrochloride],-3.2
9,CC1CNc2c(cccc2S(=O)(=O)N[C@@H](CCCNC(=N)N)C(=O)N2CC[C@@H](C)C[C@@H]2C(=O)O)C1 (stereo not given in full) [Argatroban],-1.18
10,CCCN(CCC)S(=O)(=O)c1ccc(C(=O)O)cc1 [Probenecid],10.3
11,Nc1cccc2c1CN(C1CCC(=O)NC1=O)C2=O (stereo not given) [Lenalidomide],7.44
12,Nc1nc(F)nc2c1ncn2[C@@H]1O[C@H](CO)[C@@H](O)[C@@H]1O [Fludarabine],1.3
13,CC(c1cc2ccccc2s1)N(O)C(N)=O (stereo not given) [Zileuton],-11.3
14,Cc1cc(C2CCCCC2)n(O)c(=O)c1 [Ciclopirox],-5.97
15,CCN(CC)CCNC(=O)c1c(C)[nH]c(/C=C2\C(=O)Nc3ccc(F)cc32)c1C [Sunitinib malate],-7.59
16,Cc1ccc(NC(=O)c2ccc(CN3CCN(C)CC3)cc2)cc1Nc1nccc(-c2cccnc2)n1 [Imatinib mesylate],-13.4
17,Cc1cccc(CN2CCN(C(c3ccccc3)c3ccc(Cl)cc3)CC2)c1 (stereo not given) [Meclizine dihydrochloride],-8.55
18,Cc1cn([C@H]2C=C[C@@H](CO)O2)c(=O)[nH]c1=O [Stavudine],1.24
19,NS(=O)(=O)c1cc2c(cc1Cl)NC(C1CC3C=CC1C3)NS2(=O)=O (stereo not given) [Cyclothiazide],0.907
20,CC(C)CN(C[C@@H](O)[C@H](Cc1ccccc1)NC(=O)O[C@H]1CO[C@H]2OCC[C@H]21)S(=O)(=O)c1ccc(N)cc1 [Darunavir],1.64
